From PubChem
Hits are enriched below; roughly 7.7% of the tested compounds scored in any of these assays.
Sm TGR block = qHTS Assay for the Inhibitors of Schistosoma Mansoni Peroxiredoxins. Potency, µM (titrated, usually from 114 µM), without a hit: at the highest dose activity change, negative = inhibition, hits mostly inhibitors. 360,000 tested, 3% active. purified TGR, DTNB reduction, TNB absorbance 405 nm. Schistosoma mansoni thioredoxin glutathione reductase (TGR), Q962Y6; also: potency is read from the fitted curve at half-maximal effect; nearly all actives have a fitted effect of over 60% in size
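TGR 20 nM + NADPH 100 uM (dispensed conc.), cpd preinc 15 min RT; start with NADPH (500 uM addition) then DTNB (15 mM addition). Kinetic TNB absorbance, 405 nm filter. Four-parameter Hill fit across titration.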
Giardia FBPA inh = qHTS Assay for Inhibitors of Fructose-1,6-bisphosphate Aldolase from Giardia Lamblia; Potency, µM (titrated, usually from 59.6 µM), for inactives: at the top dose activity, negative = inhibition, usual class: inhibitors; AID 2451, 2010; A8B2U2; 290,000 tested, 0.71% active; purified Giardia FBPA; also: potency is read from the fitted curve at half-maximal effect; nearly all actives have a fitted effect of over 55% in size
Target sequence (A8B2U2 whole entry, looked up): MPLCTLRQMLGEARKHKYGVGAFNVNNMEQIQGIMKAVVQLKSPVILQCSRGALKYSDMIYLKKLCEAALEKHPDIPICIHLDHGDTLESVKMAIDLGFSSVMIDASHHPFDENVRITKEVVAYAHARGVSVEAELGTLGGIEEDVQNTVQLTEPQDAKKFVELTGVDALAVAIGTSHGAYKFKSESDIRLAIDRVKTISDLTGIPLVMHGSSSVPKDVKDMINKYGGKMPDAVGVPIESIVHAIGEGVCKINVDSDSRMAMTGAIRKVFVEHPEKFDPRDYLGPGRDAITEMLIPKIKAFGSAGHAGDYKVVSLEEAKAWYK
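40 nM FBPA preincubated 10 min at RT with compound (up to 57.5 uM final), then substrate plus GAPDH/TPI/NAD/arsenate coupling and diaphorase/resazurin added. Fluorescence read after 20 min at RT, 525/598 nm.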
RE007 growth inh = qHTS Assay for Inhibitors of the HIV-1 protein Vpr. Potency, µM (top dose mostly 92.2 µM), for inactives: top-dose activity change, negative = less growth, most hits filed as inhibitors. S. pombe RE007 Vpr strain, BacTiter-Glo ATP luminescence, 24 h. 360,000 tested, 0.21% active; active = well fitted falling curve with a large enough effect; inconclusive = small, poorly fitted or top-dose-only effect; inactive = no such curve, though single readings can be large or run the other way; also: potency is read from the fitted curve at half-maximal effect; nearly all actives have a fitted effect of over 50% in size
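Fission yeast strain RE007, carrying one chromosomally integrated HIV-1 vpr copy, was seeded at OD 0.01 in PMG+AL medium with 23 nL pinned compound. After 24 h at 30 °C and 99% humidity, viability was read by BacTiter-Glo luminescence.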
Tb PYK inh = qHTS of Trypanosoma Brucei Inhibitors. 410,000 tested, 0.12% active. TbPYK enzyme, Kinase-Glo Plus ATP luminescence, 45 min. Potency, µM (series often up to 76.8 µM), inactives show at the top dose activity, negative = inhibition, usual class: inhibitors. pyruvate kinase (Trypanosoma brucei), Q57TT1. AID 624173, 2012; also: potency is read from the fitted curve at half-maximal effect; nearly all actives have a fitted effect of over 50% in size
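T. brucei PYK with substrate was exposed to pin-transferred compounds across a concentration series, then started with 130 uM ADP (final). After 45 min at room temperature, Kinase-Glo Plus luminescence was read, normalized and curve-fitted.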
HCMV inh = qHTS Assay for inhibitors of the human cytomegalovirus (HCMV); HFF cells, HCMV-luciferase reporter, 72 h; stronger effect = lower value; activity change, negative = inhibition, % at 57.5 µM; 410,000 tested, 4.5% active; in the data active = activity change below about -60%; inconclusive = no clear call, values can overlap the other calls; inactive = above about -39%
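After 16 h attachment at 37C, HFF cells received test compound and HCMV-luciferase (1 PFU/cell); reporter luminescence read 72 h later, data normalized against buffer-only and known inhibitor Salinomycin.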
FMDV antiviral = High Throughput Screening for Foot and Mouth Disease Virus Antivirals. FMDV antiviral cell-based qHTS. Potency, µM (highest dose often 57.9 µM), for inactives: top-dose activity change, negative = inhibition, hits mostly inhibitors. 410,000 tested, 1.2% active; calls by dose curve; tested in HEK293T cells; also: read-out not given here; potency is read from the fitted curve at half-maximal effect; nearly all actives have a fitted effect of over 45% in size
* marks the source's active call; other numbers are inactive results; ? = inconclusive; . = not tested or not shown; [ ] = remark or other dose. Unless noted, calls follow the shape of the dose curve; as a rule, active = well fitted curve in the direction sought with a large enough effect; inconclusive = small, poorly fitted or top-dose-only effect, or another doubt; inactive = no such curve, though single readings can be large; an effect the other way counts as inactive or inconclusive. % is scaled to controls: 0 for no effect and ±100 for the full control effect.

SMILES	Sm TGR block	Giardia FBPA inh	RE007 growth inh	Tb PYK inh	HCMV inh	FMDV antiviral
COc1cccc(/C=C/c2nc(S(=O)(=O)c3ccccc3)c(N(C)C)o2)c1	?	-3%	1%	23%	55	-8%
Cc1cc(Nc2ccc(C)c(C)c2)c2ccccc2n1	-10%	0%	-20%	-6%	-63*	-23%
C=CCSc1nnc(COc2ccc(=O)n(-c3ccccc3)n2)n1CC	8%	0%	1%	-2%	-93*	-2%
c1ccc(CN2CCN(c3nc(NCc4ccco4)c4ccccc4n3)CC2)cc1	-24%	-13%	4%	1%	-34	32µM*
Cc1c(CCNC(=O)C(C)(C)C)sc2nc(-c3ccc(F)cc3)nn12	7%	.	.	2%	-91*	?
CCOC(=O)c1ccc(NC(=O)c2ccc(CN3C(=O)CCn4nc(C)cc43)cc2)cc1	5%	.	.	-6%	-4	2%
Cc1ccc(C)c(CN2C(=O)c3ccccc3S(=O)(=O)c3ccc(C(=O)N4CCN(c5ccccn5)CC4)cc32)c1	-3%	.	.	-5%	-71*	-4%
C/C(=C\c1ccc(N(C)C)cc1)[N+](=O)[O-]	0%	-3%	?	-8%	-102*	14µM*
CCOc1cc(C2C(C(=O)Nc3ccccc3)=C(C)Nc3ncnn32)cc(Br)c1O (stereo not given)	45µM*	.	.	-13%	-6	-4%
COc1cccc(CNC(=O)c2ccc(-c3nc(CS(=O)(=O)c4ccccc4)c(C)o3)cc2)c1	28µM*	.	.	-2%	-6	?
C[C@@H]1CC=C[C@H]2[C@H]1C(=O)N(Cc1ccccc1)[C@H]2c1ccc2ccccc2c1Br	?	-11%	1%	-3%	?	18µM*
CCC(C)/C=C(C)/C=C/C1=CC2=C(Cl)C(=O)C(C)(OC(C)=O)C(=O)C2=CO1 (stereo not given)	-21%	-5%	-13%	1%	.	-3%
Cc1ccc2[nH]c3c(c2c1)CN(C(=O)CN1CCCCC1)CC3	-10%	-2%	-1%	-2%	50	-24%
CCC/C=C(\CCC)C(NS(=O)(=O)CC12CCC(CC1=O)C2(C)C)c1ccc(C(=O)OC)cc1 (stereo not given)	.	-6%	.	.	.	.
CCc1nnc(NC(=O)c2ccc(S(=O)(=O)N3CCc4ccccc4C3)cc2)s1	-4%	11%	-12%	10%	-25	-18%
CC(=O)Nc1ccc(NC2=C/C(=N/S(=O)(=O)c3cccs3)c3ccccc3C2=O)cc1	-34%	?	-13%	5%	-101*	?
COc1ccc(N2CCC(CNS(=O)(=O)c3cccc(C(F)(F)F)c3)C2)cc1 (stereo not given)	32µM*	?	-4%	-18%	37	5%
NC(=O)C(C(=O)/C=C/c1ccc(Cl)cc1)=C1SCCS1	0%	3%	-1%	1%	-101*	?
CCC1C(=O)NCCN1Cc1ccc2c(c1)CN(Cc1cccc(OC)c1OC)CCO2 (stereo not given)	.	.	.	.	.	3%
COc1ccccc1/C=C1\CCCC2=C1Nc1nnnn1C2c1ccccc1OC (stereo not given)	4µM*	-13%	.	-9%	?	?
COCCn1c(SCC(=O)Nc2ccc(NC(=O)c3ccco3)c(OC)c2)nc2ccccc2c1=O	-16%	0%	4%	1%	?	.
CCN1C(=O)CC(N2CCC(C(=O)N3CCCCCC3)CC2)C1=O (stereo not given)	-14%	9%	-12%	-2%	-33	-5%
S=c1[nH]nc(-c2ccco2)n1-c1ccccc1Cl	16%	-16%	-16%	?	105	45%
CC(=O)C1=CCN(C)CC1	.	.	.	.	-34	.
O=C(Nc1ccc(N2CCN(Cc3ccccc3Cl)CC2)cc1)c1cccnc1	1%	9%	17%	2%	-64*	?
SMILES	Sm TGR block	Giardia FBPA inh	RE007 growth inh	Tb PYK inh	HCMV inh	FMDV antiviral
S=C(Nc1ccccc1)NC1CCN(Cc2ccccc2)CC1	33%	0%	-10%	4%	-31	-11%
Cc1ccc(C)c(Oc2ncnc(N)c2[N+](=O)[O-])c1	-15%	15%	2%	-1%	?	-14%
COc1ccc(C2/C(=C(/O)c3ccc(C)cc3)C(=O)C(=O)N2CCCN2CCOCC2)cc1 (stereo not given)	45µM*	-2%	1%	3%	1	-2%
Cc1ccc(CNC(=O)c2ccc3c(c2)N(Cc2ccccc2Cl)C(=O)CS3)cc1	6%	.	.	-3%	-38	-28%
O=C(CSc1nnc(Nc2ccccc2)s1)NCc1ccco1	?	0%	-9%	-2%	22	15%
O=C(O)C(Cc1ccccc1)N1C(=O)/C(=C/C=C/c2ccco2)SC1=S (stereo not given)	6.3µM*	?	-9%	-25%	-23	-15%
Cc1ccc2c(c1)cc1c(=O)n(CC(=O)N3CCCCC3)nc(C)n12	0%	.	.	-10%	-18	-1%
COC(=O)c1cc2n(n1)CCN(Cc1ccccc1F)C2=O	16%	7%	14%	6%	-10	5%
O=C(Cn1c(=O)n(-c2ccc(Cl)cc2)c(=O)c2c3c(sc21)CCCCC3)Nc1cccc(Cl)c1	3%	.	.	6%	20	?
c1ccc(-c2nnc(-c3c[nH]c4ccccc34)nc2-c2ccccc2)cc1	10%	-2%	-5%	-1%	4	?
Cc1ccc(CNS(=O)(=O)c2ccc3[nH]c4c(c3c2)CCCCC4)cc1	33%	.	.	-4%	0	-12%
O=C(CN1CCCC1)Nc1c2c(nc3ccccc13)N(Cc1ccccc1)CC2	2%	?	-12%	7%	-2	-2%
O=C(COc1ccc(Cl)cc1)Nc1ccc(-c2nc3ccccc3s2)c(O)c1	2%	.	.	4%	-12	?
COc1ccc(/[N+]([O-])=C/c2ccoc2)cc1	5µM*	.	-5%	-22%	49	42%
COCCn1c(C)cc(O)c(C(c2ccccc2Cl)N2CCCCC2)c1=O (stereo not given)	28µM*	.	.	5%	1	-21%
